Results on 40 compounds are retold here after PubChem BioAssay (NCATS).

Molecules are shown by their SMILES. Records with an inconclusive call do not appear. Entries that show only a call come without a potency. The source made the active and inactive calls. Calls come from the whole dose curve; as a rule, active = well fitted cell-killing curve with a large enough effect; inconclusive = small, poorly fitted or top-dose-only effect; inactive = no such curve, though single readings can be large or run the other way.
Potency is the fitted concentration of half-maximal effect.

The nature of the assay: qHTS of pediatric cancer cell lines to identify multiple opportunities for drug repurposing: Primary screen for Saos-2 cells (AID 1347097). Note: nearly all actives have a fitted effect of over 40% in size. The following applies: Saos-2 viability, CellTiter-Glo ATP luminescence, 48 h; series mostly up to 46 µM. From the text:
Drug repurposing or repositioning has been offered as a strategy for drug development in oncology programs. This approach has special potential for childhood cancers and other rare or orphan diseases, where the expected return on new drug development has been a disincentive to pharmaceuticals. […] In this project we exploit the poly-pharmacology of drugs to discover new indications via phenotypic screening of a panel of 19 well-characterized cell lines derived from solid tumors seen in children and adolescents. The goal is to identify approved drugs with previously unrecognized anticancer properties that has the potential to reveal new mechanisms and biological processes involved in carcinogenesis or drug resistance. We employed a titration-based paradigm (quantitative high-throughput screening or qHTS), where all compounds were tested at multiple concentrations for their effect on cell viability. Concentration-response curves (CRCs) were derived directly from the primary screen, and both potency and efficacy values were used to identify compounds with robust bioactivity profiles. We screened the NIH Chemical Genomics Center (NCGC) Pharmaceutical Collection (NPC) and Mechanism Interrogation Plate (MIPE) small molecule collections of approved and investigational compounds against these cell lines; and measured metabolically active cells after 48 hours of compound treatment as a proxy for cell viability. […] Assay Submitter: Nathalia J. Martinez, National Center for Advancing Translational Sciences, National Institutes of Health, Rockville, MD, USA; email: natalia.martinez@nih.gov Shen, M et al. Quantitative high-throughput phenotypic screening of pediatric cancer cell lines identifies multiple opportunities for drug repurposing. Oncotarget 2017 Dec 19;9(4):4758-4772. PMID 29435139.
The cells were obtained from University of North Carolina (UNC), Pediatric Preclinical Testing Program (PPT), and Coriell Institute (CI). qHTS cell viability assay: Cells were assayed in growth media at a density of 500-1,000 cells/well. Five microliters of cells were dispensed into 1,536-well, white, solid-bottom, TC-treated plates (Greiner Bio One) using a multidrop dispenser and incubated at 37 degrees C, 5% CO2, under a humidified atmosphere for 5 hours. Twenty-three nanoliters of compounds and controls (neutral control DMSO or positive control bortezomib at final concentration of 2.3 µM) were subsequently transferred by Kalypsys pintool. For primary screens, the MIPE collection was tested at 11-point dilutions (final concentrations range from 0.78 nM to 46 µM) and the NPC collection at 8-point dilutions (final concentrations range from 0.59 nM to 46 µM). Compounds tested in follow-up screens were assayed at 11-point dilutions. Cells were incubated for 48 hours, followed by addition of 3 µL of CellTiter-Glo (Promega). After a 15 min incubation at room temperature, samples were analyzed for luminescence intensity using a ViewLux High-throughput CCD imager equipped with clear filters.
Background: qHTS replaces the single test concentration by a dilution series.
Take `O=C1CC[C@@]2(O)[C@H]3Cc4ccc(O)c5c4[C@@]2(CCN3CC2CC2)[C@H]1O5`: the Potency result is “inactive”.
As to `CCN(CC)CCOC(=O)C(O)(c1ccccc1)c1ccccc1`, the Potency entry was “inactive”.
Consider `CC1NCCOC1c1ccccc1` (stereo not given), for which the Potency result was “inactive”.
On to `COc1ccc(C(CN(C)C)C2(O)CCCCC2)cc1` (stereo not given), for which the Potency entry is “inactive”.
The value for `CC(CCc1ccccc1)NC(C)C(O)c1ccc(O)cc1` (stereo not given) was “inactive”; that for `CN1CCN(C(=O)O[C@H]2c3nccnc3C(=O)N2c2ccc(Cl)cn2)CC1` was “inactive”; that for `Cc1sc2c(c1C)C(c1ccc(Cl)cc1)=N[C@@H](CC(=O)OC(C)(C)C)c1nnc(C)n1-2` was 1.48 µM (active).
Consider `COc1ccc(Cc2nccc3cc(OC)c(OC)cc23)cc1OC`, for which the Potency result was “inactive”.
As for `O=C(NC(O)C(Cl)(Cl)Cl)NC(O)C(Cl)(Cl)Cl` (stereo not given), the Potency entry is “inactive”.
For the compound `CC(C)(N)Cc1ccc(Cl)cc1`, the Potency result was “inactive”.
With `CCC(C(N)=O)N1CCCC1=O` (stereo not given), the Potency entry is “inactive”.
`CC[N+]1(C)CCCC(OC(=O)C(O)(c2ccccc2)c2ccccc2)C1` (stereo not given): the Potency result is “inactive”.
On to `CCN(CC)C(=O)N[C@@H]1C=C2c3cccc4[nH]cc(c34)C[C@@H]2N(C)C1`, for which the Potency entry is “inactive”.
For `Cc1cccc(C)c1NC1=NCCCS1`, the Potency result is “inactive”.
The value for `O=[N+]([O-])c1cc([As](=O)(O)O)ccc1O` was “inactive”.
Regarding `CNCC(O)c1ccc(O)cc1` (stereo not given), the Potency entry was “inactive”.
For `CO[C@]12CC[C@@]3(C[C@@H]1[C@](C)(O)C(C)(C)C)[C@@H]1Cc4ccc(O)c5c4[C@@]3(CCN1CC1CC1)[C@H]2O5`, the Potency is 30.3 µM (active).
For `C=CCN1CC[C@]23c4c5ccc(O)c4O[C@H]2C(=O)CC[C@@]3(O)[C@H]1C5`, the Potency result is “inactive”.
Consider `C[C@]12CCC(=O)C(O)=C1CC[C@@H]1[C@@H]2CC[C@]2(C)C(=O)CC[C@@H]12`, for which the Potency result was “inactive”.
As for `CC(C)CC(N(C)C)C1(c2ccc(Cl)cc2)CCC1` (stereo not given), the Potency entry is “inactive”.
For `C=C1CC[C@@]2(O)[C@H]3Cc4ccc(O)c5c4[C@@]2(CCN3CC2CC2)[C@H]1O5`, the Potency entry was “inactive”.
Take `NCC(O)c1ccc(O)cc1` (stereo not given): the Potency result is “inactive”.
For the compound `CCN(CC)CCN1C(=O)CN=C(c2ccccc2F)c2cc(Cl)ccc21`, the Potency entry was “inactive”.
The entry for `NP(N)(=O)NC(=O)c1ccc(F)cc1` is “inactive”.
With `CCOP(=S)(OCC)Oc1cc(C)nc(C(C)C)n1`, the Potency entry is “inactive”.
The value for `Cc1ccc(-c2nc3ccc(C)cn3c2CC(=O)N(C)C)cc1` was “inactive”; that for `C[C@@H]1[C@@H](CC(C[C@H]2O[C@@H]3O[C@]4(C)CC[C@@H]5[C@H](C)CC[C@@H]([C@H]2C)[C@@]35OO4)C[S+](=O)([O-])c2ccc(COC(=O)N(C)C)cc2)O[C@@H]2O[C@]3(C)CC[C@H]4[C@H](C)CC[C@@H]1[C@@]24OO3` (stereo not given in full) was 0.118 µM (active); that for `CC(O)(CS(=O)(=O)c1ccc(F)cc1)C(=O)Nc1ccc(C#N)c(C(F)(F)F)c1` (stereo not given) was 23.5 µM (active).
The value for `N[C@@H](Cc1ccc(Oc2cc(I)c(O)c(I)c2)c(I)c1)C(=O)O` was “inactive”; that for `CC1OC(C)OC(C)O1` (stereo not given) was “inactive”; that for `c1ccc2c(c1)Nc1ccccc1S2` was 48.6 µM (active).
Consider `COC[C@H]1OC(=O)c2coc3c2[C@@]1(C)C1=C(C3=O)C2CCC(=O)[C@@]2(C)C[C@H]1OC(C)=O` (stereo not given in full), for which the Potency is 4.69 µM (active).
For the compound `CCC1(C2=NCCN2)Cc2ccccc2O1` (stereo not given), the Potency entry was “inactive”.
In the case of `OCCOc1ccccc1`, the Potency result was “inactive”.
Take `O=c1oc2ccccc2c(O)c1C(CC(O)c1ccc(-c2ccc(Br)cc2)cc1)c1ccccc1` (stereo not given): the Potency entry was “inactive”.
For the compound `CC(=O)[C@H]1CC[C@H]2[C@@H]3CC[C@H]4C[C@H](O)CC[C@]4(C)[C@H]3C(=O)C[C@]12C`, the Potency entry is “inactive”.
Regarding `O=c1[nH]c2ccccc2n1CCCN1CCC(n2c(=O)[nH]c3cc(Cl)ccc32)CC1`, the Potency entry is “inactive”.
Turning to `Cn1c(CCCC(=O)O)nc2cc(N(CCCl)CCCl)ccc21`, the Potency entry was “inactive”.
`FC(F)(F)c1cccc(C2=CCN(CCc3ccc4ccccc4c3)CC2)c1`: the Potency result was “inactive”.
With `COc1ccccc1N1CCNCC1`, the Potency entry was “inactive”.
